# Experimental data reported in the supplement of paper PMC3334620.
# In all, about 33,000 sequences were measured (“E-score (-0.5 to 0.5)”: median about -0.01, highest 2% from about 0.26 on). What follows is part of a selection rich in the highest values, with near analogues and random picks from the rest.
# Target: Ste12 (UniProt P13574)
# Test: PBM E-score (8-mer binding enrichment) (E-score (-0.5 to 0.5)); higher = stronger / more preferred TF binding
# Conditions: protein concentration: 200 nM; construct: GST-DNA-binding domain
# Experimental: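 Universal 'all 10-mer' protein binding microarrays (Agilent AMADID 015681) probed with GST-tagged S. cerevisiae TFs (full-length or DBD) made by in vitro transcription/translation (PURExpress), about 100-200 nM. Bound TF was detected with fluorescent anti-GST. Each ungapped 8-mer (which stands for itself and its reverse complement) is scored by the PBM enrichment score (E-score), a modified Wilcoxon-Mann-Whitney statistic from -0.5 to +0.5, computed with the Universal PBM Analysis Suite. Scale: above 0.35 generally sequence-specific binding.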
# UniProt P13574, sequence (P13574 whole entry): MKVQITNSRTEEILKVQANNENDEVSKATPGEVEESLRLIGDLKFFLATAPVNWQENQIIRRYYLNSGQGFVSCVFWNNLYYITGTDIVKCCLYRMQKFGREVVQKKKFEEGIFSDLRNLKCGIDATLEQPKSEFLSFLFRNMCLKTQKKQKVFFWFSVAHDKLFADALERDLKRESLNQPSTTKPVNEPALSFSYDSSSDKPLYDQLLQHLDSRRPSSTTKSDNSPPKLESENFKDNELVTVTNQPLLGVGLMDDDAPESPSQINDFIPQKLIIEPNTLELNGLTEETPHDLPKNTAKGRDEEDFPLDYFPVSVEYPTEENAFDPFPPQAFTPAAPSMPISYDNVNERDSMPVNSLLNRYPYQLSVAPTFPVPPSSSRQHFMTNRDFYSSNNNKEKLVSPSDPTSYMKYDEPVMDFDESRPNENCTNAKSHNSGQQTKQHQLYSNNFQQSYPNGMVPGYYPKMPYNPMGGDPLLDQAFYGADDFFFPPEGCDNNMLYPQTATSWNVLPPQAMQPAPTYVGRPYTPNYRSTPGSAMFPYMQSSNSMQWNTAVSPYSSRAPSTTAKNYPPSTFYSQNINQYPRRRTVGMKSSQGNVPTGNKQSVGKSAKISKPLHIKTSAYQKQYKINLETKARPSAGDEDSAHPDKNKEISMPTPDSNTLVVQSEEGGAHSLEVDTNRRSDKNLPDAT
row,Sequence,PBM E-score
1,ATTTTTCA,0.222
2,ACCCAAAC,0.285
3,GATCAAAA,0.194
4,CCCACATC,-0.0169
5,AACATAAT,0.286
6,AAACATTA,0.207
7,AAACGTGG,0.0452
8,ACATGAAG,0.091
9,CTCTAGAG,-0.162
10,TACTGATA,0.198
11,AAACATAG,0.205
12,ACCATAAA,0.278
13,CCCGCGCC,0.168
14,CTTATTAC,0.0999
15,CCAATAAA,0.148
16,CGGAAAAC,0.0342
17,ATAATACA,0.318
18,CAGCCATC,-0.0408
19,AGAGAGGG,-0.255
20,ATTTTTCG,0.294
21,CCCTCCAC,-0.0433
22,CGTTTCAG,0.482
23,CGTAAAGA,-0.0705
24,GCCGCGGC,0.29
25,GCCAAAGA,-0.0779

row,Sequence,PBM E-score
1,CCCCGTTA,-0.00038
2,ATCTCTCG,-0.0464
3,TGTAAAAA,0.334
4,GCTTGATA,0.083
5,AGAACATC,-0.0976
6,TTAACGAA,0.262
7,CCAGCTAC,-0.091
8,ACAATTAT,0.212
9,AAATTCTA,0.0535
10,AGGCGAAG,-0.178
11,AATTTCAA,0.106
12,TAACCCAA,0.182
13,AAGTCGGC,-0.16
14,ATGGACCG,-0.00313
15,CCCCAAGC,0.176
16,GAAACACC,0.311
17,AGAAACGA,0.207
18,AATTTACC,0.137
19,AACGTCCG,-0.102
20,TCACGGAA,0.135
21,GCCGCTTA,0.0462
22,TATTTTCA,0.201
23,ATTCGAAC,0.105
24,ATCCTACG,-0.141
25,CCCCTCCC,0.365

row,Sequence,PBM E-score
1,GATGAACA,0.00898
2,ACTATAAA,0.241
3,CATCCAGA,-0.00655
4,ATCACTAC,-0.117
5,CGAATCCG,0.0624
6,CTTTAGTC,-0.0859
7,CTTTGAAA,0.318
8,AATGGCCT,-0.00519
9,AGAGGGAG,-0.106
10,CTCTTTAC,0.0191
11,ATACACAG,-0.054
12,CCCGTAAG,-0.0733
13,CGTTTCGA,0.195
14,ATATTATG,0.303
15,GAAACAAC,0.334
16,GGATACTA,0.0524
17,AACTTATG,0.0251
18,GAACTCCC,0.0278
19,ACAAACAA,0.0589
20,CAATGCAC,-0.042
21,CGTCGCGC,0.00057
22,AAAGTTGA,0.111
23,TACACGTA,-0.00219
24,GACAGAAA,0.168
25,CCGTCGCA,0.176

row,Sequence,PBM E-score
1,ATTATCCA,0.0202
2,TGATACAA,0.339
3,GGTGGGGA,0.318
4,CTTTGATA,0.179
5,ATACACAA,0.283
6,GCGTCCAA,-0.13
7,ATTGAAAG,0.0623
8,AGAAAAAA,0.19
9,ATTTGAAG,0.0968
10,ACGCCCAC,0.117
11,CAAATGAA,0.238
12,AGATCTCA,0.0566
13,TATAAATA,0.228
14,GTGTAACA,0.319
15,CTTAGGGA,-0.316
16,CACTATGG,-0.0915
17,GTGTTTTA,0.405
18,CCCCCACC,-0.207
19,AATCCAAA,0.14
20,GCATCTAC,0.0977
21,AACTCGTA,0.143
22,CCGGTCGC,-0.0319
23,AAGTAAAT,0.261
24,ACGGCAAT,0.0277
25,AGCTGATG,0.129

row,Sequence,PBM E-score
1,CAGATCAA,0.00349
2,ATCCGAAA,0.185
3,CTGAGAAC,0.0658
4,CCCGTTGC,-0.145
5,AACAAGTT,0.154
6,ACCTGCCA,-0.121
7,AGATCGTG,0.0231
8,AAAACGGC,0.225
9,CGGCATAA,-0.0029
10,GCTAACAA,-0.046
11,CGGAGAAG,-0.00086
12,GGCAAAAA,0.346
13,TGCTTTAA,0.199
14,AATTAATA,0.359
15,CTTGAGGA,-0.147
16,CTAGAATA,0.171
17,AGTAGAAC,-0.0785
18,CCCTTAGC,-0.0617
19,CGTCGCCC,-0.121
20,AATTTTGA,0.145
21,GTTAAAGA,0.0582
22,CTTGAGGC,-0.184
23,ACATTTTG,0.0789
24,ATTGGTAC,0.00439
25,CGGTAAAA,0.198

row,Sequence,PBM E-score
1,CAAAACGA,0.272
2,CTCAAGCA,-0.0187
3,CTTTAAAG,-0.0155
4,AAGTGAAA,0.291
5,AAACCCCG,0.28
6,CCTCCCCC,-0.134
7,ATATTTAC,0.219
8,AGTTTCCG,0.148
9,CTATGATA,-0.0247
10,CTTGAGAC,0.158
11,ATTAAAAT,0.32
12,AAAGATAG,-0.0536
13,ACCCCTCC,0.229
14,ATCCAATG,-0.165
15,AGGGCTTC,-0.0834
16,ATGAAATC,0.185
17,CGAAAAGA,0.242
18,CATTAGTA,0.071
19,CTAAAACA,0.355
20,CGAACGAC,-0.034
21,GAGAAAAA,0.147
22,ATTAAATC,0.248
23,GGAAACAC,0.225
24,CTGTCTCA,0.158
25,CTGAAACA,0.495

row,Sequence,PBM E-score
1,AATTTTGG,0.104
2,GCCAAATA,0.101
3,CATGATAC,0.242
4,ACTACATG,0.0147
5,ACTCCCCG,0.07
6,ACAGTGCC,-0.0356
7,ACAAATCA,0.0844
8,AATATGAC,0.0945
9,CTTGCATA,-0.045
10,AGTTTCAG,0.464
11,ACATGAAC,0.0476
12,CCGGGCAA,-0.0289
13,AGCCTTAT,0.0824
14,GCAACAAC,-0.0707
15,AGTATGGG,-0.0937
16,AAACGTTT,0.283
17,GTTTTTAA,0.261
18,ACAAGAAA,0.28
19,CTTGACCC,-0.129
20,AAAGATAT,0.273
21,ATAAATTG,0.321
22,CTTGAAAC,0.479
23,ATTTAGCG,-0.0176
24,GGGGTTCA,-0.0134
25,CGCCCCTA,0.214

row,Sequence,PBM E-score
1,GCGTAGCA,0.0572
2,GATAAAAA,0.277
3,GTTTCGAA,0.325
4,GCATCAGC,0.034
5,CCCGCCAC,0.213
6,CCCAGCGG,-0.192
7,CCTTTAAA,0.0788
8,AATGGGGT,-0.0055
9,ATCACCGG,-0.0135
10,ATGCTTAG,-0.205
11,ATAAGCAA,0.148
12,ATTTTACA,0.113
13,ATGAATGC,0.138
14,ACAACTTA,0.053
15,CACTCCAG,-0.019
16,GGAAAAAA,0.309
17,CCCTGAAC,0.0241
18,CGAGCGCA,0.0982
19,GATGCAAC,-0.0126
20,TAATTAAA,0.173
21,AAAGTTTC,0.329
22,AAAGAAAG,0.19
23,CTGCAAGC,-0.141
24,CAGTGGGA,-0.0936
25,CTTTCGAA,0.0433

row,Sequence,PBM E-score
1,AGCCTCTG,-0.135
2,ATTCAAAG,0.145
3,AAATCTAC,0.151
4,ACATTTAA,0.32
5,CGCCCCCA,-0.079
6,TAGTGACA,-0.0814
7,ACCCGCCG,0.137
8,ACAACAAA,0.152
9,CAAAGAAA,0.214
10,AGAATATA,0.0722
11,GATTCTGA,0.0395
12,GGTGACAA,0.0614
13,CCTCTACG,-0.283
14,CCCTCCCG,0.0504
15,TAAGCCAA,0.00854
16,TATCAAAA,0.302
17,CCGTTACA,0.318
18,GAAACCTC,0.318
19,CACAACTA,0.153
